SMN2 splice enh: qHTS Assay for Enhancers of SMN2 Splice Variant Expression. HEK293 SMN2-luciferase splicing reporter, luminescence, 30-36 h. Potency, µM (highest dose often 46.1 µM), for the others: at the highest dose activity change, positive = activation, actives largely listed as activators. 210,000 tested, 2.8% active. AID 1458, 2008; note: % of control where 0% means no effect; nearly all actives have a fitted effect of over 55% in size
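HEK293 cells carry an SMN2 minigene-luciferase reporter in which exon 7 inclusion puts luciferase in frame. Cells were seeded at 2000 cells/well, attached for 10-12 hours, then exposed to compounds for 30-36 hours at 37C before ONE-Glo luminescence.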
FLuc counter: qHTS profiling assay for firefly luciferase inhibitor/activator using purifed enzyme and Km concentrations of substrates (counterscreen for miR-21 project); Potency, µM (highest dose often 57.5 µM), for the others: at the highest dose activity change, negative = inhibition, actives largely listed as inhibitors; Luciferin 4-monooxygenase (Photinus pyralis), P08659; AID 588342, 2011; 360,000 tested, 6.9% active; purified FLuc, Km substrates, luminescence inhibition;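 note: plate controls were vehicle for no effect and reference inhibitor for full effect; nearly all actives have a fitted effect of over 55% in size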
Target sequence (P08659 whole entry, looked up): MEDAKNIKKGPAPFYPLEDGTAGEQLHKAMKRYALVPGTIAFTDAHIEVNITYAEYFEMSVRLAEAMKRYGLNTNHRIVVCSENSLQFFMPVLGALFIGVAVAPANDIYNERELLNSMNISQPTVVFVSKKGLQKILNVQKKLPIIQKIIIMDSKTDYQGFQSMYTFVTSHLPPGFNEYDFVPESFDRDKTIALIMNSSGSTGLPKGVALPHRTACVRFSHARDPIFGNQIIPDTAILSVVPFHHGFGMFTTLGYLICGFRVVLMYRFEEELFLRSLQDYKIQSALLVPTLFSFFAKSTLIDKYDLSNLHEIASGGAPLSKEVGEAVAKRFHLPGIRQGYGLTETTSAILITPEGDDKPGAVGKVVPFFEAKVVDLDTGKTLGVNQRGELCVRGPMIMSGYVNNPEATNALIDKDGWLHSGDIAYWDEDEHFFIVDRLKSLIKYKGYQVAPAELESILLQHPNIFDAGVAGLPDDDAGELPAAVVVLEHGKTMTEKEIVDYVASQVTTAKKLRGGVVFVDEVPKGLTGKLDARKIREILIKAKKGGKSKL
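Purified P. pyralis luciferase (10nM final) with 10uM D-luciferin and 10uM ATP (Km levels) in 50mM Tris acetate pH 7.5, 10mM Mg acetate, 0.01% Tween-20, 0.05% BSA; qHTS 6-point titration, ~60 µM downward; luminescence read.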
Rab9 prom act: qHTS Assay for Rab9 Promoter Activators; Huh7 Rab9 promoter-luciferase reporter, luminescence, 24 h; Potency, µM (top dose mostly 9.22 µM), for inactives: at the top dose activation, negative = inhibition, actives largely listed as activators; AID 485297, 2010; 320,000 tested, 2.8% active; note: % of control where 0% means no effect; nearly all actives have a fitted effect of over 60% in size
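Quantitative HTS format; Huh7 Rab9-luciferase reporter cells (1500/well) receive compound 2 h post-plating, incubate 24 h at 37 °C, then get luciferase reagent for 10 min before luminescence reading.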
NPC1 prom act: qHTS Assay for NPC1 Promoter Activators; Huh7 NPC1 promoter luciferase reporter, 24 h; Potency, µM (series often up to 9.22 µM), without a hit: at the top dose activation, usual class: activators; 320,000 tested, 2.4% active; note: % of control where 0% means no effect; nearly all actives have a fitted effect of over 60% in size
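Huh7 cells stably carrying NPC1 promoter–luciferase, plated in Opti-MEM with 10% FBS for 2 h, were exposed to compound in DMSO for 24 h at 37 °C; luciferase reagent was added for 10 min and luminescence read.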
ELG1 genotox: qHTS screen for small molecules that induce genotoxicity in human embryonic kidney (HEK293T) cells expressing luciferase-tagged ELG1. Potency, µM (series often up to 46 µM), for the others: top-dose activity change, positive = activation, hits mostly activators. HEK293T ELG1-luciferase reporter, luminescence, 16 h. AID 504466, 2011. 330,000 tested, 1.3% active; note: % of control where 0% means no effect; nearly all actives have a fitted effect of over 60% in size
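Quantitative HTS format in 1536-well plates. HEK293T ELG1-luciferase reporter cells receive test compound and are incubated 16 hr at 37 °C, 5% CO2; ONE-Glo added, 30 min room temperature, then luminescence read.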
ELG1 repair inh: qHTS screen for small molecules that inhibit ELG1-dependent DNA repair in human embryonic kidney (HEK293T) cells expressing luciferase-tagged ELG1. HEK293T ELG1-luciferase reporter, luminescence, 16 h; DNA damage induced by 5-fluorouridine. Potency, µM (doses to about 46.1 µM), without a hit: at the top dose activity change, negative = inhibition, hits mostly inhibitors. 330,000 tested, 2.3% active. AID 504467, 2011; note: % is set by controls: 0 for no effect and ±100 for the full control effect; nearly all actives have a fitted effect of over 55% in size
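In this reporter screen, reduction of luminescence relative to DMSO vehicle indicated activity. Compounds and 5-fluorouridine were added together to 2,000 cells per well, incubated for 16 hr at 37 °C, then developed with ONE-Glo.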
An asterisk follows results filed as active; ? = inconclusive; nt = not tested or not shown; [ ] = remark or other dose. Sampled rows, rich in hits. Any-hit rate of the full collection: about 9.4%. Calls come from the whole dose curve; as a rule, active = well fitted curve in the direction sought with a large enough effect; inconclusive = small, poorly fitted or top-dose-only effect, or another doubt; inactive = no such curve, though single readings can be large; an effect the other way counts as inactive or inconclusive. Potency is the fitted concentration of half-maximal effect.

SMILES | SMN2 splice enh | FLuc counter | Rab9 prom act | NPC1 prom act | ELG1 genotox | ELG1 repair inh
CC(C)[C@](N)(C(=O)O)c1ccccc1 | -3%[9.22 µM] | nt | nt | nt | nt | nt
Cc1ccc(C(=O)N/N=C/c2cccc(OC(=O)/C=C/c3ccco3)c2)cn1 | nt | 12µM* | -1% | 2% | 9% | 14%
Cc1cc(C)c(C(=O)/C=C/c2ccc3c(c2)OCO3)c(=O)[nH]1 | nt | -5% | -7% | -2% | -5% | ?
COc1cc(SC)ccc1C(=O)Nc1ccc(Br)cn1 | nt | 0.076µM* | 0.28µM* | 0.32µM* | ? | ?
CC(C)(C)NC(=O)CSc1ncccc1-c1nc2ccccc2[nH]1 | nt | 24µM* | -1% | 3% | 8% | ?
O=C(Nc1nnc(S(=O)(=O)N2CCOCC2)s1)c1ccccc1F | nt | 0% | -3% | -3% | 6% | 22%
CCc1nn(CC(=O)Nc2ccc(NC(C)=O)cc2)c(=O)c2cc3sccc3n12 | -4% | 0% | nt | nt | nt | nt
Cc1cc(=O)[nH]c(N/N=C/c2ccc([N+](=O)[O-])cc2)n1 | -10% | -1% | 0% | -2% | 10% | 14%
O=C(/C=C/c1ccccc1Cl)NC1CCCCC1 | nt | 11µM* | 3.5µM* | 2.8µM* | ? | ?
CCOC(=O)CC(NC(=O)CCc1c(C)nc2cc(-c3ccccc3)nn2c1C)c1ccc(C)cc1 (stereo not drawn) | -20% | -20% | nt | nt | nt | nt
COc1cc(-c2noc(-c3ccc(N(C)C)c([N+](=O)[O-])c3)n2)cc(OC)c1OC | nt | 15µM* | nt | nt | nt | nt
Cc1csc2ncc(C(=O)Nc3ccccc3Cl)c(=O)n12 | nt | -17% | 3.2µM* | ? | ? | ?
CCOC(=O)CSc1nc(-c2ccc(F)cc2)cc(C(F)(F)F)c1C#N | 2% | -5% | nt | nt | nt | nt
O=C(Nc1ccc(F)cc1)NC1CCCCCCC1 | nt | 9.5µM* | ? | 3.5µM* | ? | ?
COc1cc(C#Cc2c(-c3cncn3C)n(C)c3ccc(-c4ccc5[nH]ccc5c4)cc23)cc(OC)c1 | nt | ? | -5% | 18% | 0% | ?
CC1=C(C(=O)Nc2ccccc2)C(c2ccccc2C)n2nc(SCC(=O)c3ccc(C)cc3)nc2N1 (stereo not drawn) | nt | -7% | nt | nt | nt | nt
CCCNC(=O)c1ccccc1NC(=O)COc1cccc2c1OC(C)(C)C2 | nt | 1% | -7% | -2% | -5% | 15µM*
Clc1ccc(-c2cc(-c3ccccc3)on2)cc1 | nt | 0.85µM* | 1.3µM* | 1.4µM* | ? | ?
Cc1cnc(C(=O)Nc2ccc(F)c(F)c2)cn1 | 13µM* | ? | 2.5µM* | ? | 16µM* | ?
Cc1ccc(SCC(=O)Nc2cccc(-c3nnc(-c4ccco4)o3)c2)cc1 | 22µM* | -11% | 3.2µM* | 3.2µM* | -4% | ?
Cc1ccc(NC(=O)Cn2ccn(Cc3ccc(Cl)cc3)c(=O)c2=O)cc1C | nt | 3% | nt | nt | nt | nt
O=S(=O)(c1ccc(Cl)cc1)c1nc(-c2cccs2)oc1SCc1ccc(F)cc1 | -18% | 4% | nt | nt | nt | nt
CCC(CC)C(=O)Nc1nnc(S(=O)(=O)N(C)c2cc(C)cc(C)c2)s1 | nt | -13% | nt | nt | nt | nt
COc1ccccc1NS(=O)(=O)c1cc(NC(=O)c2ccc(Cl)nc2)ccc1Cl | -73% | 2% | -27% | -8% | -15% | 13µM*
O=C(c1cc(-c2ccccc2)on1)N1CCN(C(=O)c2ccco2)CC1 | 20% | ? | 0% | 0% | ? | ?
SMILES | SMN2 splice enh | FLuc counter | Rab9 prom act | NPC1 prom act | ELG1 genotox | ELG1 repair inh
O=c1[nH]c(CN2CCN(c3ccccc3O)CC2)nc2scc(-c3ccccc3Cl)c12 | nt | 0% | -3% | -2% | -11% | 21µM*
COC1CCCN(C(=O)c2ccc3nc(Cc4cccc(Cl)c4)oc3c2)C1 (stereo not drawn) | nt | 3% | ? | 25% | -3% | -2%
CCOc1ccc(CNC(=O)CCS(=O)(=O)c2cc3c(cc2Cl)NC(=O)CO3)cc1OC | nt | -1% | nt | nt | nt | nt
O=C(COC(=O)CCCSc1nc2ccccc2[nH]1)Nc1cccc(F)c1 | nt | 13µM* | -3% | -2% | 1% | 29%
CCN(CC)C(=O)c1cc2c(=O)n3ccccc3nc2s1 | ? | ? | 29% | 24% | 16µM* | ?
CC(C)(C)c1ccc(C(=O)NCc2ccc(Cl)cc2)cc1 | -7% | -3% | 18% | 24% | -1% | ?
Cc1c(CCC(=O)O)c(=O)oc2cc(OCc3ccccc3Br)ccc12 | nt | ? | -3% | -4% | -3% | 1%
C/C(=N\OC(=O)c1ccc(Cl)cc1)c1nccs1 | -19% | 0.48µM* | 1% | 1% | 1% | -8%
N#CC1=C(N)Oc2c(ccc3ccccc23)C1c1ccsc1 (stereo not drawn) | -29% | ? | -23% | -5% | 15µM* | ?
Cc1ccc(C(=O)Nc2nc(=O)n(C)s2)cc1 | ? | 2.1µM* | 2.8µM* | 3.2µM* | ? | ?
COCCN1C(=O)C(=O)/C(=C(/O)c2ccc(S(=O)(=O)N3CCOCC3)cc2)C1c1cccc([N+](=O)[O-])c1 (stereo not drawn) | nt | 2% | -6% | -4% | 1% | ?
CCc1nnc(NC(=O)c2ccc(Cl)nc2)s1 | 26% | 13µM* | ? | 26% | ? | ?
Clc1ccccc1/C=C/c1nc(-c2cccnc2)no1 | nt | 1.7µM* | 0.63µM* | 1.3µM* | ? | ?
CC(C(=O)O/N=C(\N)c1ccccn1)c1ccc([N+](=O)[O-])cc1 (stereo not drawn) | nt | -4% | 5% | 1% | ? | ?
CC(C)C[C@@H]1NC(=O)[C@H](Cc2ccc(O)cc2)NC(=O)[C@H](CCC(N)=O)NC(=O)c2cc([N+](=O)[O-])cc(I)c2NCC[C@@H](C(N)=O)NC1=O | 18µM* | 0% | 2% | -4% | 1% | 28%
O=C(CSc1nnnn1-c1ccc2c(c1)OCCO2)Nc1nc2c(s1)CCCC2 | -33% | -7% | -4% | 23% | -3% | 21µM*
COC(=O)C1=C(C(=O)OC)[C@@H]2Nc3ccccc3[C@@]23C[C@@H](C(=O)OC)N(S(=O)(=O)c2ccc(Br)cc2)C3=N1 | 1%[9.22 µM] | nt | nt | nt | nt | nt
Cc1cc(F)ccc1NC(=O)CCS(=O)(=O)c1cc2c(cc1C)NC(=O)CO2 | nt | -13% | nt | nt | nt | nt
Cc1cccc(C2NC(c3cccc(C)c3)C(C)C(=O)C2C)c1 (stereo not drawn) | nt | 3% | -3% | 0% | -3% | 0%
O=C(O)/C=C\C=C/c1ccc2c(c1)OCO2 | -7%[9.22 µM] | nt | nt | nt | nt | nt
Cc1c(-c2nc(-c3ccc(C(C)(C)C)cc3)no2)n(C)oc1=O | nt | 11µM* | ? | ? | ? | ?
O=C(Nc1nc2nc(-c3ccccc3)cc(-c3ccccc3)n2n1)c1ccco1 | 24% | -2% | -4% | -7% | -2% | 8.2µM*

Source: PubChem
